Source: PubChem BioAssay (NCI)
About 79,000 compounds went through this panel and 15% of them were active in at least one assay; those are over-represented in the sample as a whole. Activity calls are given as the source filed them. Cut-off read from the data, not from the text of the source: active = growth inhibition above about 70%; inactive = the rest. Where a SMILES comes first, the peptide text is derived from it. [ ]: non-standard residue; d: D form. The star is where a group is joined. Cbz = O=C(OCc1ccccc1)*; Nva = CCC[CH](N)C(=O)O; Aib = CC(C)(N)C(=O)O

Assays:
[1] = NCI Yeast Anticancer Drug Screen. Data for the rad50 strain (AID 155);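 note: 0% = growth of vehicle-only cultures of the same strain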; settings: S. cerevisiae rad50 strain growth inhibition; at 50.0 µM; hits give high values
In short: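 Vehicle-treated cultures provide the reference for the growth inhibition reported for compound-exposed, repair-deficient yeast.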

[2] = NCI Yeast Anticancer Drug Screen. Data for the sgs1 mgt1 strain (AID 161);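 note: 0% = growth of cultures given vehicle only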; settings: S. cerevisiae sgs1 mgt1 strain, at 50.0 µM, hits give high values
In short: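 Compounds are added to genetically altered yeast, and growth is compared with cultures given vehicle alone to give percent inhibition.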

[3] = NCI Yeast Anticancer Drug Screen. Data for the cln2 rad14 strain (AID 165);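 note: 0% = growth equal to vehicle treated cultures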; settings: S. cerevisiae cln2 rad14 strain, at 50.0 µM, hits give high values
In short: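 Yeast strain cln2 rad14, bearing defects in cell cycle control and DNA repair, serves as the test system; values reflect growth inhibition compared with vehicle.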

[4] = NCI Yeast Anticancer Drug Screen. Data for the bub3 strain (AID 167); settings: S. cerevisiae bub3 mutant strain, at 50.0 µM, hits give high values
In short: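 Mutant yeast screening strain plus compound; vehicle-treated cultures serve as the 0% inhibition reference.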

[5] = NCI Yeast Anticancer Drug Screen. Data for the mlh1 rad18 strain (AID 175); settings: S. cerevisiae mlh1 rad18 strain growth inhibition; at 50.0 µM; hits give high values
In short: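 Steps: expose repair-defective yeast to compound; measure growth; express inhibition against vehicle-treated controls.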

[6] = NCI Yeast Anticancer Drug Screen. Data for the mec2-1 strain (AID 157); settings: S. cerevisiae mec2-1 strain, at 50.0 µM, hits give high values
In short: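 Using mec2-1 yeast: add compound, measure growth, express inhibition versus vehicle-treated cultures.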

SMILES	growth inhibition [1]	growth inhibition [2]	growth inhibition [3]	growth inhibition [4]	growth inhibition [5]	growth inhibition [6]
CC(=O)OCC1CCCCO1 (stereo not given)	2.6% (inactive)	-6.1% (inactive)	-0.2% (inactive)	-0.2% (inactive)	-4.7% (inactive)	–
O=C(CCn1[nH]c(=O)c(Cl)c(Cl)c1=O)NO	-21.3% (inactive)	-9.75% (inactive)	3.35% (inactive)	-19.1% (inactive)	-13.9% (inactive)	–
CCOC(=O)C1(C)CCCc2sc(N)c(C#N)c21 (stereo not given)	-42.4% (inactive)	-11.1% (inactive)	-6.45% (inactive)	-14.2% (inactive)	5.45% (inactive)	–
CCCCC(/C=C(/C)C(=O)O)CC (stereo not given)	6.9% (inactive)	3.9% (inactive)	-1.8% (inactive)	3.3% (inactive)	0.9% (inactive)	–
CN(C)C(=O)c1cc2ccccc2[nH]1	28.9% (inactive)	6.7% (inactive)	12.8% (inactive)	3.75% (inactive)	20.2% (inactive)	–
COc1ccc(CCC(=O)O)c(C(CC(=O)O)C(=O)O)c1OS(=O)(=O)c1ccc(C)cc1 (stereo not given)	-21.2% (inactive)	-40.5% (inactive)	6.05% (inactive)	-33.3% (inactive)	-21.6% (inactive)	–
CN(C1c2ccccc2Oc2ccccc21)S(=O)(=O)c1ccc([N+](=O)[O-])cc1	9.9% (inactive)	6% (inactive)	21.8% (inactive)	3.35% (inactive)	40.1% (inactive)	–
Cc1ccc(N=Cc2ccc3c(c2)OCO3)cc1C	8.05% (inactive)	9.65% (inactive)	40.6% (inactive)	10.1% (inactive)	29.2% (inactive)	–
O=C(Cc1nc2ccc(Cl)cc2[nH]c1=O)c1ccncc1	-2.8% (inactive)	-3.55% (inactive)	8.1% (inactive)	-24.1% (inactive)	20.8% (inactive)	–
CCC(=O)OC1C(OC2C(C)C(OC3CC(C)(OC)C(O)C(C)O3)C(C)C(=O)OC(CC)C(C)(O)C(O)C(C)C(=O)C(C)CC2(C)O)OC(C)CC1N(C)C (stereo not given)	-18.1% (inactive)	-31.2% (inactive)	5.7% (inactive)	-3% (inactive)	-76.8% (inactive)	–
CC(C)(NC(=O)C(C)(C)NC(=O)OCc1ccccc1)C(=O)O (Cbz-[Aib]-[Aib]-OH)	6.05% (inactive)	3.9% (inactive)	14.1% (inactive)	0.25% (inactive)	-64.5% (inactive)	–
[B-]([C+]1CCCCC1)N1C=CC=CC1	1.2% (inactive)	15.7% (inactive)	-4.75% (inactive)	4.95% (inactive)	-2.1% (inactive)	–
Cc1ccc(Cl)cc1NC(=O)/C=C/c1ccccc1	3.05% (inactive)	6.4% (inactive)	-7.35% (inactive)	10.5% (inactive)	18.6% (inactive)	–
CCC1(CCCCCBr)OCCO1	13.9% (inactive)	19.6% (inactive)	10.2% (inactive)	14.8% (inactive)	7.9% (inactive)	–
C=CCOC(=O)NC(Cc1ccc(O)cc1)C(=O)O (stereo not given)	-0.05% (inactive)	4.5% (inactive)	3.65% (inactive)	-10.8% (inactive)	-2.45% (inactive)	–
CN/N=C(\C)CC(=O)Nc1cccc(Cl)c1C	-13.7% (inactive)	-1.15% (inactive)	17.2% (inactive)	-15% (inactive)	1.9% (inactive)	–

SMILES	growth inhibition [1]	growth inhibition [2]	growth inhibition [3]	growth inhibition [4]	growth inhibition [5]	growth inhibition [6]
CCCC(NC(=O)OCc1ccccc1)C(=O)NC(CCSC)C(=O)O (stereo not given) (Cbz-[Nva]-Met-OH; configuration not given here)	-54.6% (inactive)	-4.65% (inactive)	11.5% (inactive)	-0.85% (inactive)	-5.95% (inactive)	–
O=C(Nc1cccc([N+](=O)[O-])c1)C1C(=O)N(c2cccc([N+](=O)[O-])c2)C(=O)/C1=N/O (stereo not given)	-16.8% (inactive)	-24.8% (inactive)	-50.4% (inactive)	0.1% (inactive)	-3.5% (inactive)	–
COc1ccc2c(c1)c(=O)c1c(NCCCN(C)C)ccc3ncn2c31	34.6% (inactive)	15.8% (inactive)	-1.7% (inactive)	-9.6% (inactive)	9.3% (inactive)	–
Oc1ccccc1C1SCSCS1	14.8% (inactive)	14.1% (inactive)	-3.3% (inactive)	-10.4% (inactive)	5.85% (inactive)	–
CCCCCC/C=C\CCCCCCCCCC1=CC(=O)C=C(OC)C1=O	-1.35% (inactive)	-19% (inactive)	-83.8% (inactive)	-31.4% (inactive)	-11.7% (inactive)	–
Cc1nc(=O)n2c(c1C(=O)Nc1ccc(Cl)cc1)NCC2	3.75% (inactive)	0.1% (inactive)	-37.9% (inactive)	2.35% (inactive)	14.8% (inactive)	–
CC1=CC(C)(C)NC(=S)N1c1ccc(C)cc1S(=O)(=O)O	28.5% (inactive)	-18% (inactive)	-16.2% (inactive)	7.95% (inactive)	27.9% (inactive)	–
O=C(Nc1ccc2ccccc2c1)c1ccc(Cl)cc1Cl	-12.1% (inactive)	-0.7% (inactive)	-2.85% (inactive)	2.45% (inactive)	-14.8% (inactive)	–
O=C1C(Cl)=C(N(C(=O)c2ccccc2)C(=O)c2ccccc2)C(=O)c2ccccc21	6.6% (inactive)	83.2% (active)	74% (active)	86% (active)	-51.6% (inactive)	–
Nc1cccc2c1C(=O)OC2=O	-6.6% (inactive)	-10.2% (inactive)	-5.7% (inactive)	-3.45% (inactive)	3.85% (inactive)	–
NC(C(=O)O)c1ccc(F)cc1 (stereo not given)	-9.1% (inactive)	28.7% (inactive)	-10% (inactive)	2.4% (inactive)	37.5% (inactive)	–
CC/C(=N\O)c1ccc2cc(Cl)c3ccccc3c2c1	21.7% (inactive)	44.5% (inactive)	8.75% (inactive)	54.2% (inactive)	31.9% (inactive)	–
CCCCCCCCCSCCS	-14.1% (inactive)	2% (inactive)	-16.2% (inactive)	-19.4% (inactive)	-22.2% (inactive)	–
N#CC1(Nc2ccc(-c3ccc(NC4(C#N)CCCC4)cc3)cc2)CCCC1	40.8% (inactive)	-36.5% (inactive)	-40.9% (inactive)	-2.55% (inactive)	21.1% (inactive)	–
Cc1ccc(NC(=O)C2C3CC4OC(=O)C2C4C3)cc1 (stereo not given)	-10.6% (inactive)	11.5% (inactive)	0.55% (inactive)	18.6% (inactive)	-16.6% (inactive)	–
CCCCCCCCCc1cc(-c2ccc(C=O)s2)sc1-c1ccc(C=O)s1	–	-8.8% (inactive)	-3.6% (inactive)	-12.9% (inactive)	0.4% (inactive)	-4.5% (inactive)
